Pf growth 48h = inhibits P. falciparum growth in the first generation, 48 h; actives 5.9% (n = 310,000); P. falciparum luciferase growth in erythrocytes, 48 h; AID 504832; Potency, µM (series often up to 28.7 µM), for the others: top-dose activity change, negative = inhibition, most hits filed as inhibitors; note: potency is the fitted concentration of half-maximal effect; % is set by controls: 0 for no effect and ±100 for the full control effect
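Growth was read as firefly luciferase luminescence after a 48 h, 37 C, 5% CO2 exposure of compounds to reporter-bearing P. falciparum cultures (0.1% parasitemia, 2% hematocrit final) in Albumax-supplemented RPMI 1640.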
Cycloheximide cs = affects cycloheximide protein synthesis inhibition readout, counter-screen. cell reporter, cycloheximide protein synthesis inhibition counterscreen. max response, %. actives 12% (n = 300,000). AID 2314; in the data active = max response mostly above about 13%, no sharp cut-off; inactive = mostly below about 14%; note: read at 38.3 µM for the half of the compounds with a filed dose; 0% is about no effect
AMA1 RON2 block = inhibitors of Plasmodium falciparum AMA1-RON2 interaction; AlphaScreen AMA1-biotinylated RON2 peptide binding; actives 0.2% (n = 360,000); Potency, µM (series often up to 58.2 µM), without a hit: top-dose activity change, negative = inhibition, actives largely listed as inhibitors;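 note: potency is the fitted concentration of half-maximal effect; 0% = vehicle wells and -100% = peptide control; nearly all actives have a fitted effect of over 45% in size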
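AMA1 (3D7) with his tag at 25 nM final met compounds first, then biotinylated RON2 peptide at 25 nM; detection used donor plus acceptor beads, 10 µg/mL apiece, read by AlphaScreen after 30 min at room temperature.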
Pf growth 96h = P. falciparum growth inhibition at 96 hours | actives 6.9% (n = 320,000) | Potency, µM (top dose mostly 28.7 µM), inactives show at the highest dose activity change, negative = inhibition, most hits filed as inhibitors | P. falciparum luciferase reporter growth, 96 h; note: potency is the fitted concentration of half-maximal effect; % is set by controls: 0 for no effect and ±100 for the full control effect
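Two parasite generations (96 h, 37 C, 5% CO2) of compound exposure in infected erythrocytes (0.05% parasitemia, 2% hematocrit). Luciferase-reporter P. falciparum; decreased luminescence indicates inhibited growth, aimed at apicoplast-acting delayed death.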
SARS PLP yeast = blocks SARS-CoV papain-like protease in a yeast assay; S. cerevisiae expressing SARS-CoV PLpro, growth rescue; Potency, µM (doses to about 32.9 µM), for the others: at the top dose activity, positive = growth rescue, usual class: activators; actives 0.19% (n = 330,000); AID 485353; calls by dose curve; note: potency is the fitted concentration of half-maximal effect; 0% is about no effect; nearly all actives have a fitted effect of over 55% in size
Shiga inhibitor = Shiga toxin inhibition. Vero cells, Shiga toxin protein synthesis inhibition reporter. inhibition, % at 38.7 µM. actives 9.2% (n = 290,000); in the data active = inhibition mostly above about 28%, no sharp cut-off; inactive = mostly below about 43%; note: 0% is about no effect
* hit, by the source's call; i = inactive; ? = inconclusive; . = no result given; + = active, no number; [ ] = another dose, or the depositor's remark. Compounds with a hit are over-represented: about 19% of the library has one in this group of screens. Unless noted, calls come from the whole dose curve; as a rule, active = well fitted curve in the direction sought with a large enough effect; inconclusive = small, poorly fitted or top-dose-only effect, or another doubt; inactive = no such curve, though single readings can be large; an effect the other way counts as inactive or inconclusive.

SMILES	Pf growth 48h	Cycloheximide cs	AMA1 RON2 block	Pf growth 96h	SARS PLP yeast	Shiga inhibitor
O=C(c1cc(-c2ccc3c(c2)OCO3)on1)N1CCOCC1	87.1%	20.1*	1.4%	26.1%	-4.1%	+
COCCNC(=O)C1(C)CCN(C(=O)c2ccc(SC(F)(F)F)cc2)C1 (centres undefined)	.	.	7.2%	.	.	.
NNC(=O)C(Cc1ccccc1)NC(=O)OCc1ccccc1 (centres undefined)	-3.4%	-0.7	-4.9%	33.2%	-2.3%	-3.6
Cc1cc(C)c(C)c(S(=O)(=O)N2CCN(C(=O)c3ccccc3OCc3c(C)noc3C)CC2)c1C	10.4µM*	.	-2.8%	13.1µM*	-1.8%	.
CS(=O)(=O)N1CCN(c2ccc([N+](=O)[O-])cc2C(F)(F)F)CC1	7.9%	8.9*	-18.2%	15.0%	0.1%	44.0
CCCCOC(=O)/C(=C/C=C/c1ccccc1)NC(=O)c1ccccc1	?	48.6*	16.1%	-21.8%	1.1%	40.8
CC1(C)C(=O)Nc2ccccc2N1C(=O)COC(=O)c1cccnc1Cl	.	.	-19.0%	.	-1.5%	.
COc1ccc2cc(-c3[nH]ncc3CN3CCCC3c3nonc3C)ccc2c1 (centres undefined)	-22.2%	34.6*	-7.1%	4.65µM*	-0.7%	50.9*
COc1ccccc1C(CNC(=O)CCNC(=O)c1ccccc1Cl)N1CCCC1 (centres undefined)	?	.	9.3%	0.1%	.	.
C=CCc1cccc(/C=N/NC(=O)C(C)Nc2cccc(C)c2)c1O (centres undefined)	13.1µM*	-5.7	63.5%	86.7%	?	2.4
Cc1cc(C)c(C(=O)CN2C(=O)NC3(CCCCCC3)C2=O)cc1C	6.1%	53.2*	?	62.4%	1.6%	40.8*
c1cc(CNC23CC4CC(CC(C4)C2)C3)ccn1	11.9%	7.8	18.7%	1.85µM*	2.1%	12.3
CCCCN1C(=O)Nc2ccccc2S1=O (centres undefined)	12.6%	-1.1	1.3%	13.8%	-7.3%	-3.4
COc1ccc(CN(CCN(C)C)Cc2ccccc2)c(OC)c1	13.1µM*	-3.9	?	.	9.5%	-40.3
CCN(C(=O)COC(=O)c1ccc2c(=O)n3c(nc2c1)CCC3)C1CCS(=O)(=O)C1 (centres undefined)	8.4%	-4.2	-9.8%	30.3%	3.5%	-2.6
O=C(NCc1ccc(Cl)cc1)c1noc2c1CCCC2	39.6%	24.8*	0.0%	?	-3.4%	39.6*
COC(=O)c1ccccc1NC(=O)c1cc(-c2cccs2)on1	7.7%	-1.8	5.6%	-6.6%	4.7%	-12.5
Cc1ccc(C)c(NC(=O)CCN2CCCCC2)c1	-18.8%	-0.4	11.1%	29.9%	-1.1%	.
NS(=O)(=O)c1ccc(N2CCOCC2)c(C(=O)NCc2cccs2)c1	.	.	0.0%	.	4.5%	.
COc1ccc(N(CC(=O)NCCc2ccc(Cl)cc2)S(=O)(=O)c2c(C)[nH]c(=O)[nH]c2=O)cc1	-22.6%	9.4	0.0%	?	-2.5%	20.8
CCCCn1nnnc1C1(C)CCC(=O)N1CCc1c[nH]c2ccccc12 (centres undefined)	.	.	-1.7%	.	.	.
CCN1C(=O)[C@H]2[C@@H](c3ccc(-c4ccc(Cl)c(Cl)c4)c(OC)c3)N[C@@](C)(C(=O)OC)[C@H]2C1=O	2.08µM*	.	-0.8%	0.928µM*	-0.4%	.
O=C(C1CCN(S(=O)(=O)c2cccc3cccnc23)CC1)N1CCN(C2CCCC2)CC1	7.9%	-2.5	.	-19.7%	-12.3%	-11.4
CC(C)c1ccc(NC(=O)COC(=O)C2=COCCO2)cc1	26.4%	32.7*	12.1%	.	-13.5%	74.1
COc1ccccc1CNC(=O)C1CCN(C(=O)c2sccc2-n2cccc2)CC1	-1.8%	11.4	4.7%	0.7%	0.3%	-3.4
COc1ccc(CN2CCN(Cc3ccccc3)C(CCO)C2)cc1OC (centres undefined)	-18.3%	-1.6	4.6%	-29.0%	0.9%	-2.8

Screening data deposited in PubChem by National Center for Advancing Translational Sciences (NCATS).
